Among all 5,500 compounds or so, about 2,000 (36%) were called active. About 18% were inconclusive and are not listed. Cut-off read from the data, not from the text of the source: active = normalized growth mostly below about 0.91 (no sharp cut-off); inconclusive = no clear call, values can overlap the other calls; inactive = mostly above about 0.92. The list shows a part of the results.
Experiment: chemical genetic growth profiling, strain panel (AID 1159580);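 note: tested at 20 µM; growth read once vehicle control cultures reached saturation at 30 °C; 1 = growth at the plate median or of vehicle wells; lower values mean less growth of the strain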
Conditions: S. cerevisiae deletion strains, growth OD

Measured: normalized growth

COc1ccc(-c2coc3cc(OC(C)=O)cc(OC(C)=O)c3c2=O)cc1
active: locus YDR334W, strain swr1, hits give low values 0.887 | locus YDR392W, strain spt3, hits give low values 0.576 | locus YHR142W, strain chs7, hits give low values 0.874 | locus YJL129C, strain trk1, hits give low values 0.861 | locus YNL071W, strain lat1, hits give low values 0.845
inactive: locus YAL021C, strain ccr4, hits give low values 0.964 | locus YAL026C, strain drs2, hits give low values 0.949 | locus YAL030W, strain snc1, hits give low values 0.958 | locus YBL061C, strain skt5, hits give low values 0.96 | locus YBR009C, strain hhf1, hits give low values 0.958 | locus YBR023C, strain chs3, hits give low values 0.967 | locus YBR171W, strain sec66, hits give low values 0.937 | locus YBR231C, strain swc5, hits give low values 0.957 | locus YBR279W, strain paf1, hits give low values 0.984 | locus YCL011C, strain gbp2, hits give low values 0.919 | locus YCL016C, strain dcc1, hits give low values 0.925 | locus YCL061C, strain MRC1, hits give low values 0.96 | locus YCL069W, strain vba3, hits give low values 0.953 | locus YCR088W, strain abp1, hits give low values 0.968 | locus YDL005C, strain med2, hits give low values 0.961 | locus YDL040C, strain nat1, hits give low values 0.983 | locus YDR001C, strain nth1, hits give low values 0.939 | locus YDR069C, strain doa4, hits give low values 0.92 | locus YDR137W, strain rgp1, hits give low values 0.871 | locus YDR159W, strain sac3, hits give low values 0.953 | locus YDR195W, strain ref2 1.01 | locus YDR297W, strain sur2, hits give low values 0.985 | locus YDR335W, strain msn5, hits give low values 0.967 | locus YEL003W, strain gim4, hits give low values 0.977 | locus YEL037C, strain rad23, hits give low values 0.972 | locus YEL061C, strain CIN8 (second series), hits give low values 0.965 | locus YER015W, strain faa2, hits give low values 0.951 | locus YER016W, strain bim1, hits give low values 0.972 | locus YER111C, strain swi4, hits give low values 0.968 | locus YER155C, strain BEM2 (second series), hits give low values 0.878 | locus YFR010W, strain ubp6, hits give low values 0.955 | locus YGL167C, strain pmr1, hits give low values 0.965 | locus YGL173C, strain kem1, hits give low values 0.922 | locus YGL227W, strain vid30, hits give low values 0.955 | locus YGL240W, strain doc1, hits give low values 0.961 | locus YGL253W, strain hxk2, hits give low values 0.925 | locus YHR013C, strain ard1, hits give low values 0.902 | locus YHR027C, strain rpn1, hits give low values 0.951 | locus YJL092W, strain hpr5, hits give low values 0.923 | locus YJL095W, strain BCK1 (second series), hits give low values 0.963 | locus YJL115W, strain asf1, hits give low values 0.914 | locus YJL154C, strain vps35, hits give low values 0.97 | locus YJL164C, strain tpk1, hits give low values 0.935 | locus YJL166W, strain qcr8, hits give low values 0.944 | locus YJL187C, strain SWE1, hits give low values 0.961 | locus YKL160W, strain elf1, hits give low values 0.988 | locus YKR026C, strain gcn3, hits give low values 0.965 | locus YKR091W, strain srl3, hits give low values 0.958 | locus YLL001W, strain dnm1, hits give low values 0.929 | locus YLL026W, hits give low values 0.967 | locus YLL041C, strain sdh2, hits give low values 0.963 | locus YLR027C, strain aat2, hits give low values 0.936 | locus YLR221C, strain rsa3, hits give low values 0.922 | locus YLR258W, strain gsy2, hits give low values 0.964 | locus YLR262C, strain YPT6 (second series), hits give low values 0.889 | locus YLR320W, strain mms22, hits give low values 0.927 | locus YLR342W, strain FKS1, hits give low values 0.968 | locus YLR357W, strain rsc2, hits give low values 0.981 | locus YLR370C, strain arc18, hits give low values 0.954 | locus YLR384C, strain iki3, hits give low values 0.968 | locus YML120C, strain ndi1, hits give low values 0.925 | locus YMR058W, strain fet3, hits give low values 0.935 | locus YMR125W, strain sto1, hits give low values 0.914 | locus YMR129W, hits give low values 0.966 | locus YMR205C, strain PFK2, hits give low values 0.91 | locus YMR231W, strain pep5, hits give low values 0.978 | locus YNL209W, strain ssb2, hits give low values 0.963 | locus YNL248C, strain rpa49, hits give low values 0.967 | locus YNL322C, strain KRE1 (second series), hits give low values 0.923 | locus YNR049C, strain mso1, hits give low values 0.954 | locus YOR001W, strain rrp6, hits give low values 0.971 | locus YOR070C, strain gyp1, hits give low values 0.972 | locus YOR080W, strain dia2, hits give low values 0.955 | locus YOR083W, strain WHI5, hits give low values 0.976 | locus YOR106W, strain vam3, hits give low values 0.928 | locus YOR265W, strain rbl2, hits give low values 0.963 | locus YOR270C, strain vph1, hits give low values 0.834 | locus YPL051W, strain arl3, hits give low values 0.959 | locus YPL078C, strain atp4, hits give low values 0.968 | locus YPL106C, strain sse1, hits give low values 0.913 | locus YPL240C, strain hsp82, hits give low values 0.956
